# From PubChem BioAssay AID686979 (National Center for Advancing Translational Sciences (NCATS), 2013)
# Values joined by “and” are separate entries in the source; they are usually repeats but may differ in a detail not shown here. Identical values can stand only once. Screen size: about 420,000 compounds; about 50,000 (12%) were called active. A call without a number means that no potency is given here. Another 26% or so got no clear call; they are omitted. The sample as a whole holds a higher share of actives than the screen did. Values without a mark were called inactive. The call rests on the fitted dose curve; in most records, active means well fitted inhibition curve with a large enough effect; inconclusive means small, poorly fitted or top-dose-only effect; inactive means flat fitted curve, though single readings scatter.
# Assay: qHTS for Inhibitors of human tyrosyl-DNA phosphodiesterase 1 (TDP1): qHTS in cells in presence of CPT; further: nearly all actives have a fitted effect of over 55% in size
# Conditions: chicken DT40 Tdp1-/-;hTDP1 cells + 20 nM CPT, ATP luminescence, 48 h; series mostly up to 46.2 µM
# Procedure, shortened: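 Chicken DT40 Tdp1-/- cells stably complemented with human TDP1 were seeded at 400 cells/well in medium containing 20 nM camptothecin, exposed to pin-transferred compounds, and grown at 37 °C for at least 48 hr. Viability was read as ATP luminescence.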
# Potency means the concentration at half of the fitted maximal effect.
SMILES,Potency,"activity change, negative = growth inhibition"
COc1cc(NC(=S)NCc2ccco2)c(OC)cc1Cl,inactive,
O=C(Nc1ccccc1)Nc1nc2ccccc2s1,inactive,
CCCCOc1ccc(C(=O)NO)cc1,10 µM (active),
CC1(C)CC(=O)c2cnc3nc4ccccc4n3c2C1,inactive,
NS(=O)(=O)c1ccc(CCNS(=O)(=O)c2cccc3cccnc23)cc1,inactive,
Cc1ccc(Nc2ncnc3c2cnn3C)c(C)c1,inactive,
Cc1cc(C(=O)CSc2nc(N)cc(=O)[nH]2)c(C)n1-c1cccc(F)c1,7.31 µM (active),
Cn1c(=O)[nH]c(=O)c2c1[nH]c(=S)n2Cc1ccccc1,inactive,
COc1cc(OC)cc(-c2c(C#Cc3ccsc3)c3cc(-c4ccc(OC)cc4F)ccc3n2C)c1,inactive,
CN1CCN(c2ccc(NC(=O)c3cc(Cl)c4c(c3)OCCO4)cc2)CC1,inactive,
O=C(O)CCC(=O)NCc1ccc2[nH]c3c(c2c1)CCCC3,inactive,
CCOC(=O)c1[nH]c(C)c(C(=O)OCC(=O)N2c3ccccc3CC2C)c1C (centres undefined),inactive,
COCCN(C(=S)Nc1ccccc1OC)C1CCN(C(C)C)CC1,inactive,
C/C(CC(=O)NCc1ccc(Cl)cc1)=N\NC(=O)COc1ccc(C)cc1Br,16.4 µM (active),
COc1ccc(NC(=O)CN(C)C(=O)/C=C/c2cn(Cc3ccccc3)nc2-c2cccnc2)cc1,inactive,
COC(=O)CN1C(=O)[C@H]2[C@@H](/C=C/c3ccccc3)N3C(=O)CN(Cc4ccccc4)C(=O)[C@@]3(Cc3ccccc3)[C@H]2C1=O,inactive,
NC(N)=N/N=C/c1ccc(OCc2ccc(Cl)cc2Cl)cc1,25.9 µM (active),
Brc1ccc(-c2csc(N/N=C/c3cccnc3)n2)cc1,inactive,
CCCS(=O)(=O)NC(=O)C1(C)CCN(C(=O)c2sccc2C)C1 (centres undefined),inactive,
CCCCNc1nc2c(c(=O)n(C)c(=O)n2C)n1Cc1cccc(OC)c1,2.91 µM (active),
COc1ccc(C(=O)NC(=S)NNC(=O)CCc2ccccc2)cc1,8.2 µM (active),
COc1cc(N=Cc2c(O)[nH]c3ccccc23)cc(OC)c1OC,20.6 µM (active),

SMILES,Potency,"activity change, negative = growth inhibition"
CS(=O)(=O)N1CCc2nc(-c3ccccc3)sc2C1,inactive,
CC1CC(C)CN(CCCNC(=O)Cn2ncc3c([nH]c4ccccc43)c2=O)C1 (centres undefined),inactive,
Cc1cccc(C(=O)Nc2ccc(CC(=O)O)cc2)c1,inactive,
CN1OC[C@@H]2CN(C(=O)c3cccnc3)[C@H](c3ccc(N4CCCCC4)cc3)C[C@@H]21,inactive,
COc1ccccc1N(CC(=O)Nc1ccccc1C(=O)N1CCCC1)S(C)(=O)=O,inactive,
O=S1(=O)CCN(C2CCCCCCCCCCC2)CC1,20.6 µM (active),
Cc1cc(F)ccc1NC1(c2ccccc2)C(=O)c2ccccc2C1=O,inactive,
CC(=O)Nc1ccc(NC(=O)[C@@H](NC(=O)c2cccc(C)c2)C(C)C)cc1,inactive,
NS(=O)(=O)c1ccc(-c2ccc(/C=C3\SC(=O)NC3=O)o2)cc1,inactive,
O=C(COC(=O)Cc1ccc([N+](=O)[O-])cc1)NC1CCCCCC1,inactive,
COc1ccc(S(=O)(=O)N2CCOCC2)cc1NC(=O)COc1ccccc1,inactive,
Cc1cc(-c2ccc(C)c(S(=O)(=O)NC(C)Cc3ccco3)c2)on1 (centres undefined),inactive,
CC(=O)c1cccc(-c2cnc3c(NC=O)cc(-c4ccc(N(C)C)cc4)cn23)c1,7.31 µM (active),
CC(=NNC(N)=O)C1CC2CCC1CC2 (centres undefined),inactive,
COc1ccc(-c2csc(-c3cccs3)n2)cc1OC,inactive,
O=C1Nc2c(Br)cc(Br)cc2C1(O)N1CCOCC1 (centres undefined),5.17 µM (active),
Cn1c2ccccc2c(=O)c2c(O)cccc21,inactive,
N#Cc1cccc(NC(=O)CCC2CCCC2)c1,inactive,
O=C(NCCC1CCCCN1S(=O)(=O)c1ccc(Cl)cc1)C(=O)NCc1ccco1 (centres undefined),16.4 µM (active),
Cn1c(=O)c2c(nc(N3CCOCC3)n2CCNC2=NCCC2)n(C)c1=O,inactive,
COc1ccc(N(C)C(=O)CCS(=O)(=O)c2cccc3nsnc23)cc1,inactive,
CN(C)CCN1CCN(c2cc(-c3cccc(Cl)c3)nc3ccnn23)CC1,inactive,

SMILES,Potency,"activity change, negative = growth inhibition"
Cc1cn([C@H]2C[C@H](O)[C@@H](/C=C/C(=O)NCCCc3ccccc3)O2)c(=O)[nH]c1=O,inactive,
COC(=O)c1cccc(N(C(=O)CNC(=O)c2cccs2)C(C(=O)NCC2CCCO2)c2ccc(OC)c(OC)c2)c1 (centres undefined),inactive,
Nc1[nH]c(C(=O)c2ccccc2)c(-c2ccc(Br)cc2)c1C(=O)NC1CC1,inactive,
O=S(=O)(Nc1cc(Cl)ccc1N1CCOCC1)c1ccccc1Cl,inactive,
Cc1cc(C)c2nc(N3CCC(C(=O)NCCN4CCOCC4)CC3)sc2c1,inactive,
COC(=O)C1C(=O)NCC1c1ccc(OC)cc1 (centres undefined),inactive,
CCCOC(=O)c1[nH]c2c(c1C)C(=O)CC(c1cc(OC)c(OC)c(OC)c1)C2 (centres undefined),9.2 µM (active),
CCOC(=O)CSc1nnc(NC(=O)c2cccc(S(=O)(=O)N3CCCCC3)c2)s1,inactive,
COc1ccccc1CN1CCNC(=O)C1CC(=O)N(C)CC1CCOCC1 (centres undefined),inactive,
COc1cc(OC)cc(C(=O)Nc2ccc(-c3nc4ccccc4o3)c(O)c2)c1,18.4 µM (active),
O=C(COc1ccc2c(C(F)(F)F)cc(=O)oc2c1)Nc1ccc2c(c1)OCCO2,inactive,
CCOC(=O)c1c(C)oc2nc(C)nc(N3CCN(c4ccc(OC)cc4)CC3)c12,7.31 µM (active),
O=C(NNC(=S)NCCCN1CCOCC1)c1ccncc1,inactive,
Fc1ccccc1Cc1ccc(Cl)nn1,inactive,
COc1cc(C(=O)Nc2ccc(OCc3cc(=O)n4cc(C)sc4n3)cc2)cc(OC)c1OC,inactive,
COc1ccc(CCN2C(=O)N(c3cccc(OC)c3)C(=O)C2CC(=O)Nc2ccccc2)cc1 (centres undefined),18.4 µM (active),
COc1ccc(Cl)cc1NC(=O)C1CC(=O)N(c2ccc(F)cc2)C1 (centres undefined),inactive,
Cc1c(O)cc(O)c2c(=O)c(-c3ccc(O)cc3)coc12,inactive,
Cc1cccn2cc(-c3cccc(S(=O)(=O)N4CCCCC4)c3)nc12,inactive,
CCCCn1c(N)c(N(CC(C)C)C(=O)c2ccc(Br)o2)c(=O)[nH]c1=O,inactive,
C/C(=N\NC(=O)COc1c(C)cccc1C)c1cccs1,inactive,
Cc1ccc(NC(=O)CN(C)C(=O)c2ccc(Br)o2)cc1,inactive,

SMILES,Potency,"activity change, negative = growth inhibition"
O=C(c1cc(-c2ccc(Cl)s2)nc2ccccc12)N1CCOCC1,inactive,
Cc1cc(C)n(S(=O)(=O)c2cccc([N+](=O)[O-])c2)n1,inactive,
CC(C)NC(=O)NNc1c(Cl)cncc1Cl,inactive,
O=C(c1cc(-c2ccc(O)cc2)on1)N1CCOCC1,inactive,
O=C(COC(=O)c1cncc(Br)c1)Nc1ccc(S(=O)(=O)N2CCOCC2)cc1,inactive,
CCCC(=O)N1CCC1(C)C(=O)NCc1ccc(SC)cc1 (centres undefined),inactive,
Cc1ccc2c(c1)C1CN(C)CCC1N2C(=O)c1ccccc1NS(=O)(=O)c1ccc(F)cc1C (centres undefined),inactive,
Cc1ccc(Cn2cc(C(=O)NN)c(=O)c3ccc(F)cc32)cc1,inactive,
CCCCn1c(N)c(N(CCOC)C(=O)c2cccc(S(=O)(=O)N(C)c3ccccc3)c2)c(=O)[nH]c1=O,inactive,
COc1ccc(-n2c(SCC(=O)NCc3cccs3)nnc2-c2ccoc2C)cc1,inactive,
CC(C)Cn1c(N)c(C(=O)COC(=O)CN2C(=O)C3CC=CCC3C2=O)c(=O)n(C)c1=O (centres undefined),16.4 µM (active),
COc1cc(NC(=O)NCC2CCN(Cc3ccc(C)cc3)CC2)cc(OC)c1OC,inactive,
CCn1ccnc1CN(C)C(=O)c1cc(COc2ccc(Cl)cc2OC)on1,inactive,
c1ccc(NCc2cccc3ccccc23)nc1,inactive,
CCCSc1nc2c(c(=O)[nH]c(=O)n2C)n1CCc1ccccc1,inactive,
NC(Cc1ccc(F)cc1)c1csc(Nc2nncc3ccccc23)n1 (centres undefined),4.11 µM (active),
O=S(=O)(Nc1cccc(-c2ccc(N3CCOCC3)nn2)c1)c1ccc(Cl)c(Cl)c1,inactive,
O=C1NCC(Nc2ccccc2)C(=O)N1 (centres undefined),inactive,
COc1ccc(CNC(=O)Cn2nnc(-c3ccccc3F)n2)cc1,inactive,
CC1CC(C)(C)CC2(C1)NC(=O)N(CC(=O)Nc1nccs1)C2=O (centres undefined),inactive,
c1ccc(CNc2ncnc3[nH]ncc23)cc1,20.6 µM (active),
Cc1nc(Cl)cc(N/N=C/c2ccccc2)n1,inactive,

SMILES,Potency,"activity change, negative = growth inhibition"
CC1CCCN(CC(=O)Nc2cc(Cl)ccc2Oc2ccccc2)C1 (centres undefined),25.9 µM (active),
CCCCC/C=C\C/C=C\CCCCCCCCCC(=O)O,,-5.48% [at 4.12 µM]
COc1ccc(S(=O)(=O)N2CCN(CC(=O)N3CCOCC3)CC2)cc1OC,inactive,
Cc1ccc(N2CC(C(=O)Nc3ccc(S(=O)(=O)N4CCCC4)cc3)CC2=O)cc1C (centres undefined),inactive,
CC(C)C(=O)NC(C)c1nnc2n1CCN(Cc1cccc3ncccc13)CC2 (centres undefined),,24.6% [at 9.04 µM]
CCOC(=O)c1nc(Nc2ccc(C(=O)OC)cc2)c2ccccc2n1,7.31 µM (active) and 16.4 µM (active),
Cc1cc(N2C(=O)C(=O)/C(=C(/O)c3ccccc3)C2c2cccc(Br)c2)no1 (centres undefined),inactive,
O=[N+]([O-])c1ccc(C=NN=Cc2ccc([N+](=O)[O-])cc2)cc1,inactive,
C/C(=N\Nc1ccccc1)c1cccs1,inactive,
CC(C)c1nnc(NC(=O)COC(=O)/C=C/c2ccc([N+](=O)[O-])cc2)s1,inactive,
Cc1ccc(C(=O)Nc2ccc3[nH]c(=O)c(=O)[nH]c3c2)cc1,inactive,
Cc1ccc(-c2nc(CS(=O)(=O)CC(=O)NCc3ccc4c(c3)OCO4)c(C)o2)cc1,inactive,
COc1ccc(SC[C@H](Cc2ccccc2)N2CCN(CCc3ccccc3)CCC2=O)cc1,23.1 µM (active),
CCn1c(SCC(=O)NC2CC2)nnc1-c1ccccc1OC,inactive,
CCCS(=O)(=O)NC(=O)C1(C)CCCN(C(=O)c2cccs2)C1 (centres undefined),inactive,
CC(=O)Nc1cccc(NC(=O)CSc2cn(CC(=O)N3CCCC3)c3ccccc23)c1,inactive,
O=C(CCc1ccc(S(=O)(=O)N2CCOCC2)cc1)OCC(=O)c1ccc(Br)cc1,inactive,
CCN(Cc1ccccc1)C(=O)Cc1ccc(OC)c(S(=O)(=O)N2CCOCC2)c1,inactive,
COc1ccc(-n2c(C)nc3c(cnn3-c3ccc(F)cc3)c2=O)cc1,23.1 µM (active),
C#CCOCCOCCOCCNc1nc(N2CCN(C(=O)CCCCCCCCCCNC(=O)[C@H]([C@@H](C)CC)n3cc(CCCCN=C(N)N)nn3)CC2)nc(N2CCN(C(=O)CCCCCCCCCCNC(=O)[C@H](CO)n3cc(CCCSC)nn3)CC2)n1,9.2 µM (active),
COc1ccc(N2CCN(C(=O)c3c(C)oc4nc(C)nc(N5CCCC5)c34)CC2)cc1,inactive,
